# Source: PubChem (National Center for Advancing Translational Sciences (NCATS))
# ELG1 DNA repair = ELG1-dependent DNA repair inhibition; HEK293T ELG1-luciferase reporter, luminescence, 16 h; DNA damage induced by 5-fluorouridine; Potency, µM (titrated, usually from 46.1 µM), without a hit: top-dose activity change, negative = inhibition, actives largely listed as inhibitors; 330,000 compounds, 2.3% hits; AID 504467; also: nearly all actives have a fitted effect of over 55% in size
#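 DMSO vehicle served as the neutral condition. Each well held 2,000 cells given 5-fluorouridine plus compound; after 16 hr at 37 °C/5% CO2, ONE-Glo was added and luciferase measured 30 min later.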
# Gal4-VP16 FLuc = counter-screen for ROR gamma inhibitors: Gal4-VP16 reporter; Potency, µM (top dose mostly 53.6 µM), inactives show at the highest dose activity, negative = inhibition, most hits filed as inhibitors; AID 2546; Drosophila S2 Gal4-VP16 UAS-luciferase, luminescence, 20 h; 310,000 compounds, 3.5% hits;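 also: Gal4-VP16 expression switched on by copper sulfate through the metallothionein promoter; nearly all actives have a fitted effect of over 50% in size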
# TDP1 cell noCPT = qHTS for Inhibitors of human tyrosyl-DNA phosphodiesterase 1 (TDP1): qHTS in cells in absence of CPT; DT40 Tdp1-/- hTDP1 cells, no CPT, ATP luminescence, 48 h; Potency, µM (highest dose often 46.2 µM), inactives show at the top dose activity change, negative = growth inhibition, usual class: inhibitors; 420,000 compounds, 15% hits; AID 686978, 2013; also: nearly all actives have a fitted effect of over 55% in size
#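 DT40 Tdp1-/-;hTDP1 cells, no CPT (DMSO vehicle only), 400 cells/well; compounds pin-transferred; ≥48 hr, 37 °C; CellTiter-Glo 30 min RT dark, luminescence read.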
# DT40 TDP1 CPT = DT40-hTDP1 cell growth loss with CPT. Potency, µM (top dose mostly 46.2 µM), without a hit: at the highest dose activity change, negative = growth inhibition, most hits filed as inhibitors. chicken DT40 Tdp1-/-;hTDP1 cells + 20 nM CPT, ATP luminescence, 48 h. 420,000 compounds, 12% hits; also: nearly all actives have a fitted effect of over 55% in size
#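 Chicken DT40 Tdp1-/- cells complemented with human TDP1, 400 cells/well, exposed to compounds plus 20 nM camptothecin for at least 48 h at 37 C; viability read as ATP content by CellTiter-Glo luminescence.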
# ALOX12 inh = inhibitors of human 12S-lipoxygenase ALOX12; P18054; purified 12hLO, xylenol orange hydroperoxide absorbance; Potency, µM (series often up to 108 µM), for inactives: at the top dose activity change, negative = inhibition, hits mostly inhibitors; 580,000 compounds, 1.1% hits
#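 Purified human 12hLO at 150 nM in 25 mM Hepes, 0.01% Triton X-100, pH 7.0, preincubated 15 min at room temperature with compound. Reaction started with 40 uM arachidonic acid, 30 min at room temperature. Hydroperoxide measured by Fe-xylenol orange, 573/405 nm absorbance ratio.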
# RORgamma inh = inhibitors of mouse ROR gamma transcriptional activity; Potency, µM (highest dose often 53.6 µM), for the others: at the highest dose activity change, negative = inhibition, most hits filed as inhibitors; 310,000 compounds, 5.4% hits; P51450; Drosophila S2 Gal4-RORgamma UAS-luciferase reporter, 20 h; also: nearly all actives have a fitted effect of over 60% in size
# Target sequence (P51450 whole entry, looked up, the tested form may be a part): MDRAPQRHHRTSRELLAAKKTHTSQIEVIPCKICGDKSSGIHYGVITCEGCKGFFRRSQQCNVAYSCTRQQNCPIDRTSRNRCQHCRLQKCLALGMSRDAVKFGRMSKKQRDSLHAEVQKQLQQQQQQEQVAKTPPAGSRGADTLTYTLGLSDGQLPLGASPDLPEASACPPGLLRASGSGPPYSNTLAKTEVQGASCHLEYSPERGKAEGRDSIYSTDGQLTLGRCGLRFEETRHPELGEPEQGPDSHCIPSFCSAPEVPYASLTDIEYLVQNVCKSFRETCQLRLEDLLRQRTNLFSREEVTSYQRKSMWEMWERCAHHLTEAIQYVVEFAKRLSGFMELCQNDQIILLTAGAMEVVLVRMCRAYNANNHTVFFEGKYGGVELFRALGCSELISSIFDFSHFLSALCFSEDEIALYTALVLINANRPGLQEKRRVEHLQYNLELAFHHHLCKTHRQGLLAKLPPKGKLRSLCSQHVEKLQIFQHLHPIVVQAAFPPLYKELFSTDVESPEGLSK
#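 Luciferase reporter read in Schneider cells carrying Gal4-RORγ (mouse) and UAS-Photinus luciferase; cells given compound 1 h before 700 uM copper sulfate induction, then incubated 20 h at ambient temperature.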
# Numbers without * were called inactive; ? = inconclusive; . = no result shown; [ ] = another dose, or the depositor's remark. In the library only some 15% were active in any assay of this set; here they are far more common. Calls follow the shape of the dose curve; as a rule, active = well fitted curve in the direction sought with a large enough effect; inconclusive = small, poorly fitted or top-dose-only effect, or another doubt; inactive = no such curve, though single readings can be large; an effect the other way counts as inactive or inconclusive. % is scaled to controls: 0 for no effect and ±100 for the full control effect; potency is read from the fitted curve at half-maximal effect.
SMILES,ELG1 DNA repair,Gal4-VP16 FLuc,TDP1 cell noCPT,DT40 TDP1 CPT,ALOX12 inh,RORgamma inh
Cc1ccc(S(=O)(=O)N2CCOCC2)cc1C(=O)Nc1cc(Cl)ccc1N1CCOCC1,-17.3%,.,?,23.1µM*,?,.
CC[C@H]1[C@@H]2C=C[C@@H]3[C@H]4C/C=C\C(=O)NCCC[C@@H]5NC(=O)C(=C5O)C(=O)CC[C@@H]4C[C@@H]3[C@H]2C[C@H]1C,.,-1.5%,.,.,.,2.24µM*
COn1c(C)c(C(C)=O)c2c3nonc3ccc21,20.6µM*,2.8%,-19.4%,-1.1%,137.4%,11.2%
O=C(CC1(O)C(=O)Nc2ccc(Br)cc21)c1ccc2c(c1)OCO2 (configuration not stated),-4.6%,0.0%,?,25.9µM*,0.0%,8.5%
Cc1cc(SCC(=O)NCCC2=CCCCC2)nc2ccccc12,?,6.31µM*,?,?,?,?
O[C@@H]1CCN(Cc2nc(C3(O)CCN(Cc4ccccc4F)CC3)cs2)C1,.,.,.,.,32.7%[176 µM],.
C[C@@H]1CC=C[C@H]2[C@H]1C(=O)N(Cc1ccccc1)[C@H]2c1ccc(-c2ccoc2)cc1F,6.6%,0.2%,?,?,?,15.2%
Nn1c(SC(C(=O)N2CCCCC2)c2ccccc2)nnc1-c1ccccc1F (configuration not stated),.,.,.,.,13.4%,.
O=C(CSc1nnnn1-c1ccccc1)N(Cc1ccco1)C1=CCCCC1,.,.,.,.,14.4%,.
COc1ccc2[nH]c3c(c2c1)CCNC31CCN(C(=O)c2ccsc2)CC1,.,.,.,.,14.6%,.
COc1ccc(Cl)cc1NC(=O)c1cn(C2CCCCC2)c(=O)c2c1c1ccccc1n2C,.,.,?,?,-21.2%,.
CCc1cccc(C)c1NC(=O)C(CC)n1nc(C)c2c(C)n(-c3ccccc3)nc2c1=O (configuration not stated),.,.,-23.4%,-21.5%,-24.1%,.
CC(=O)Nc1sc2c(c1CN1CCN(c3ccc(F)cc3)CC1)CCCC2,?,2.3%,14.6µM*,?,?,14.4%
CC1=Nc2cc(C(=O)NCCCN3CCN(C)CC3)ccc2Sc2ccc(C)cc21,19.1%,-2.2%,18.4µM*,?,-2.2%,5.2%
COCCOC(=O)C(C#N)c1nc2ccccc2nc1N1CCCC1 (configuration not stated),-23.3%,16.7%,-12.2%,-3.3%,7.7%,-1.7%
COC(=O)c1ccc(CN2C(=O)[C@@H]3C[C@@H](O)CN3C3(CN(Cc4cccc(OC(F)(F)F)c4)C3)C2=O)cc1,.,.,.,.,-5.7%,.
Oc1c(C(Nc2cccnc2)c2ccc(C(F)(F)F)cc2)ccc2cccnc12 (configuration not stated),.,.,8.91µM*,?,.,.
O=C(CC(CC(=O)c1ccccc1)c1cccs1)c1ccccc1,.,.,.,.,14.6%,.
COCc1nnc(NC(=O)c2ccc3c(ccn3C)c2)s1,.,.,.,.,-4.4%,.
CN1CCN(C(=S)c2cn(Cc3ccc(F)cc3)c3ccccc23)CC1,-0.8%,3.4%,?,?,-27.0%,?
S=c1[nH]nc(-c2ccncc2)n1/N=C/C=C/c1ccccc1,?,-4.9%,?,-23.7%,?,2.82µM*
CCN1c2cc(C(=O)Nc3ccc(Cl)c(C)c3)ccc2C(=O)N2CCCCC21 (configuration not stated),.,.,.,.,1.9%,.
CCN(CC)C(=O)c1ccc(-c2nnc(Nc3ccc(C(=O)N(C)C)cc3)c3ccccc23)cc1,?,-12.4%,16.4µM*,?,16.3%,?
Cc1ccc(CN2CCN(CC(=O)N=Nc3c(O)[nH]c4ccccc34)CC2)cc1,8.2µM*,0.8%,14.6µM*,?,-25.4%,39.5%
CN(C)Cc1ccccc1-c1nc(NCc2cccs2)c2ccccc2n1,.,-10.7%,20.6µM*,20.6µM*,-1.1%,-32.5%
Cc1cccc(C)c1C(O)c1ncc(-c2ccccc2F)[nH]1 (configuration not stated),.,.,?,20.6µM*,-5.3%,.
COCC(O)CNC(=O)COc1ccc2c(=O)c(-c3ccc(Cl)cc3)c(C)oc2c1 (configuration not stated),.,.,.,.,-3.3%,.
COc1ccc(Nc2cc3c(cn2)cc(-c2cccc(C(F)(F)F)c2)n3C)cc1,.,.,.,.,44.7µM*,.
